DT40 TDP1 CPT = growth inhibition of DT40 Tdp1-/-;hTDP1 cells with camptothecin (screen for TDP1 inhibitors) | Potency, µM (highest dose often 46.2 µM), usual class: inhibitors | 420,000 compounds, 12% hits | chicken DT40 Tdp1-/-;hTDP1 cells + 20 nM CPT, ATP luminescence, 48 h; also: nearly all actives have a fitted effect of over 55% in size
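Chicken DT40 Tdp1-/- cells complemented with human TDP1, 400 cells/well, exposed to compounds plus 20 nM camptothecin for at least 48 h at 37 C; viability read as ATP content by CellTiter-Glo luminescence.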
KAT2A inh = blocks human GCN5L2 histone acetyltransferase; Q92830; GCN5L2 HAT assay, ThioGlo1 CoA-SH fluorescence; Potency, µM (series often up to 58.9 µM), hits mostly inhibitors; 390,000 compounds, 0.21% hits
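Compounds, pin-transferred from DMSO stocks, meet 20nM GCN5L2 for 15 min before the reaction begins with H3(1-25) peptide (75uM) and acetyl-CoA (70uM). Thiol-reactive ThioGlo1 reports CoA release over 20 min at room temperature.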
TDP1 inh = blocks human tyrosyl-DNA phosphodiesterase 1; recombinant TDP1, AlphaScreen DNA substrate cleavage; 350,000 compounds, 0.28% hits; Potency, µM (top dose mostly 130 µM), hits mostly inhibitors; also: nearly all actives have a fitted effect of over 40% in size
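Tdp1 1 nM final; 15 min RT w/ cpd; substrate 15 nM, 5 min; beads 10 ug/ml, 10 min; AlphaScreen read. Neg ctrl: no enzyme.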
TDP1 cell noCPT = qHTS for Inhibitors of human tyrosyl-DNA phosphodiesterase 1 (TDP1): qHTS in cells in absence of CPT. DT40 Tdp1-/- hTDP1 cells, no CPT, ATP luminescence, 48 h. Potency, µM (series often up to 46.2 µM), most hits filed as inhibitors. 420,000 compounds, 15% hits. AID 686978, 2013; also: nearly all actives have a fitted effect of over 55% in size
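Luminescent ATP content (CellTiter-Glo) served as the growth readout. Knockout chicken DT40 cells expressing human TDP1 were exposed to compounds without camptothecin for a minimum 48 hr at 37 °C.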
VDR inhibitor = inhibitors of human vitamin D receptor; P11473; VDR-SRC2-3 peptide fluorescence polarization, 2 h; Potency, µM, usual class: inhibitors; 400,000 compounds, 0.93% hits
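Reagent solutions, kept cold and dark, are dispensed first; compounds are then pinned in at 23 nl, plates briefly spun, and incubated 2 h at ambient temperature. Inhibition of VDR–SRC2-3 peptide binding is read by fluorescence polarization.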
PLK1 PBD block = PLK1 (human) polo-box domain binding inhibition; P53350; Plk1 PBD binding of FITC phosphopeptide, fluorescence polarization; Potency, µM, usual class: inhibitors; 360,000 compounds, 2.8% hits; also: series mostly up to about 57 µM; nearly all actives have a fitted effect of over 65% in size
Target sequence (P53350 whole entry, looked up, the tested form may be a part): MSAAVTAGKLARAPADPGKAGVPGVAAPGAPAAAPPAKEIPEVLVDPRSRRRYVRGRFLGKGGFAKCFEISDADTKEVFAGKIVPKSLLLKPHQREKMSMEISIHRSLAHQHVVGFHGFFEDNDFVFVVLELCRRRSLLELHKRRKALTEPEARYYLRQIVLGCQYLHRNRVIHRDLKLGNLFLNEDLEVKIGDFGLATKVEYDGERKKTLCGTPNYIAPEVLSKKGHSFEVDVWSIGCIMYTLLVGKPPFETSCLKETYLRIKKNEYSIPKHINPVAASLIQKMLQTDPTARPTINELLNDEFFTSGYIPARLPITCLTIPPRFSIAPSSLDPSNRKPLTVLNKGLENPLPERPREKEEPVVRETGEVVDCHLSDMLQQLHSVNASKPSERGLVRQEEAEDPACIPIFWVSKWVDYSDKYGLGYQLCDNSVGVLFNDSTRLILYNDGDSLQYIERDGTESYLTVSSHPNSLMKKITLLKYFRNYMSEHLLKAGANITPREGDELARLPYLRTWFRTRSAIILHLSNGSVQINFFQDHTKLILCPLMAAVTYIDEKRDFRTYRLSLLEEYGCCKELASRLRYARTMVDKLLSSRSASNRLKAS
Of the large screens only hits and unclear results are named; the others gave an inactive call. In the library only some 18% were active in any assay of this set; here they are far more common. Calls follow the shape of the dose curve; as a rule, active = well fitted curve in the direction sought with a large enough effect; inconclusive = small, poorly fitted or top-dose-only effect, or another doubt; inactive = no such curve, though single readings can be large; an effect the other way counts as inactive or inconclusive.

COc1ccc(C(=O)N2CCC(C(=O)Nc3ccc4c(c3)OCO4)CC2)cc1	none
CCCCCC(=O)NC(=S)NNC(=O)CC	DT40 TDP1 CPT 16µM, TDP1 cell noCPT inconclusive, VDR inhibitor inconclusive
CCOc1ccc(NC(=O)Cn2cc(C(=O)c3ccc(C)c(C)c3)c(=O)c3cc4c(cc32)OCCO4)cc1	none (no result: PLK1 PBD block)
O=C(NC1CCCC1)c1ccc(CSc2nc3cccnc3n2Cc2cccc(F)c2)cc1	DT40 TDP1 CPT inconclusive, TDP1 cell noCPT 15µM (no result: PLK1 PBD block)
COc1ccc(-c2sc(N)nc2-c2ccccc2)cc1	DT40 TDP1 CPT inconclusive, TDP1 cell noCPT inconclusive (no result: KAT2A inh, PLK1 PBD block)
COCCCNC(=O)C[C@@H]1C[C@@]2(C(=O)OC)CC(C)(C)CC=C2N(Cc2cccc3ccccc23)C1=O	DT40 TDP1 CPT inconclusive, TDP1 cell noCPT inconclusive (no result: KAT2A inh, TDP1 inh, VDR inhibitor)
S=C(NCC1CCCCC1)Nc1ccc(Oc2ccccc2)cc1	DT40 TDP1 CPT inconclusive, TDP1 cell noCPT inconclusive
Cn1cccc1C(C#N)(CC#N)c1cccc(F)c1C#N (stereo not given)	none
CCOc1ccc(N(CC(=O)N2CCN(c3ccccc3F)CC2)S(=O)(=O)c2c(C)noc2C)cc1	none
Cc1cc(C)nc(SCC(=O)Nc2ccc(S(=O)(=O)NC(C)(C)C)cc2)n1	DT40 TDP1 CPT 16µM, TDP1 cell noCPT 15µM
O=C1CN(C(=O)c2ccc(S(=O)(=O)N3CCCC3)cc2)C(c2ccc(F)cc2)c2cc(Br)ccc2N1 (stereo not given)	DT40 TDP1 CPT inconclusive, TDP1 cell noCPT 18.4µM (no result: PLK1 PBD block)
COc1ccc(CCNC(=O)c2cccc(Nc3nc4ccccc4nc3-n3nc(C)cc3C)c2)cc1OC	DT40 TDP1 CPT 5.2µM, TDP1 cell noCPT 4.6µM (no result: PLK1 PBD block)
Cc1ccc(NS(=O)(=O)c2ccc3c(c2)N(C)C(=O)CO3)cc1C	none (no result: DT40 TDP1 CPT, KAT2A inh, TDP1 cell noCPT, VDR inhibitor, PLK1 PBD block)
Cc1nn(C)c(C)c1CN(C)C(=O)c1nn2c(c1Br)NC(c1cccs1)CC2C(F)(F)F (stereo not given)	DT40 TDP1 CPT inconclusive, TDP1 cell noCPT inconclusive, PLK1 PBD block inconclusive
COc1ccc(CN2CCN(C(=O)c3ccc(S(=O)(=O)NCc4ccco4)cc3)CC2)cc1F	DT40 TDP1 CPT 9.2µM, TDP1 cell noCPT inconclusive
c1ccc(Cc2nnc3sc(-c4ccc5c(c4)OCO5)nn23)cc1	PLK1 PBD block 20µM (no result: KAT2A inh, TDP1 inh)
COc1cc(C)c(NC(=O)COc2ccc3c(c2)CCC3)cc1OC	DT40 TDP1 CPT 23µM, TDP1 cell noCPT inconclusive
Cc1ccc(Nc2cc(C(=O)NCCc3ccccc3)c3ccccc3n2)c(C)c1	DT40 TDP1 CPT inconclusive, TDP1 cell noCPT inconclusive (no result: PLK1 PBD block)
CCc1nc2c(OCc3cc(Cl)cc(Cl)c3)cccn2c1N(C)C(=O)c1ccccc1F	DT40 TDP1 CPT inconclusive, TDP1 cell noCPT inconclusive (no result: KAT2A inh, TDP1 inh, VDR inhibitor)
CN(Cc1ccccc1)C(=O)Cn1c(=O)c2cccn2c2ccc(F)cc21	DT40 TDP1 CPT 23.1µM, TDP1 cell noCPT 6.51µM (no result: PLK1 PBD block)
COc1cc(OC)cc(-c2c(C#Cc3ccsc3)c3cc(-c4cc(OC)c(OC)c(OC)c4)ccc3n2C)c1	none
CC1(C)CC(=O)c2cnc(N3CCc4ccccc43)nc2C1	DT40 TDP1 CPT inconclusive, TDP1 cell noCPT 26µM
COC(=O)C[C@@H]1C[C@@H]2c3cc(NC(=O)Cc4ccncc4)ccc3O[C@@H]2[C@@H](CO)O1	none (no result: KAT2A inh, TDP1 inh, VDR inhibitor)
Cc1ccc(N2C(=O)C(CN3CCCC3)C2c2ccccc2)cc1 (stereo not given)	DT40 TDP1 CPT 20.6µM, TDP1 cell noCPT 23.1µM
COc1cc(/C=N/NC(=O)c2nnn(-c3nonc3N)c2C(C)C)ccc1OCc1ccccc1	DT40 TDP1 CPT inconclusive, KAT2A inh inconclusive, TDP1 cell noCPT 21µM
COCOCCn1cc(CN2CCS(=O)(=O)N(Cc3ccc(-c4ccc(OC)c(OC)c4)cc3)C(C)C2=O)nn1 (stereo not given)	DT40 TDP1 CPT 16µM, TDP1 cell noCPT 10µM (no result: KAT2A inh, TDP1 inh, VDR inhibitor)
CC(=O)NC(c1cccs1)c1cc(F)c2cccnc2c1O (stereo not given)	KAT2A inh inconclusive (no result: DT40 TDP1 CPT, TDP1 cell noCPT, PLK1 PBD block)
COc1ccc(/C=N\NC(=O)c2ccc(F)cc2)cc1COc1ccccc1C(N)=O	TDP1 cell noCPT inconclusive
Cn1c(=O)c2[nH]c(N=NNc3ccccc3F)nc2n(C)c1=O	VDR inhibitor 79µM (no result: TDP1 inh)
O=C(c1cccc(F)c1)N1CCC2(CCN(Cc3ccccc3)CC2)CC1	none (no result: TDP1 inh, PLK1 PBD block)
COc1cc(SC)ccc1C(=O)N1CCn2c3c(c4cc(C)ccc42)CCCC31 (stereo not given)	TDP1 cell noCPT inconclusive (no result: PLK1 PBD block)
CC(=O)N1c2ccc(S(=O)(=O)N3CCC(C(=O)NCc4ccc(C)cc4)CC3)cc2CC1C (stereo not given)	DT40 TDP1 CPT inconclusive
Cn1cccc1C(C#N)c1cccc(F)c1C#N (stereo not given)	DT40 TDP1 CPT inconclusive, TDP1 cell noCPT 18.4µM
COc1cccc(NC(=O)CSc2nccn2C2CCCC2)c1	TDP1 cell noCPT inconclusive (no result: PLK1 PBD block)
CCOc1cc(-c2ccc3c(c2)OCO3)cc(=[O+]CC)c2c(C)oc(C)c12	DT40 TDP1 CPT inconclusive, TDP1 cell noCPT 14µM, VDR inhibitor inconclusive (no result: KAT2A inh, PLK1 PBD block)
CCc1ccc(C(=O)COC(=O)CNC(=O)C2CCCCC2)cc1	VDR inhibitor inconclusive
CCOc1[nH]n(-c2ccc(Cl)cc2)c(=O)c1C=Nc1ccc(OC)cc1	DT40 TDP1 CPT inconclusive, TDP1 cell noCPT inconclusive
N#Cc1ccccc1OCCCN1CCC(C(O)(c2ccccc2)c2ccccc2)CC1	DT40 TDP1 CPT 18µM, TDP1 cell noCPT inconclusive (no result: KAT2A inh, TDP1 inh, VDR inhibitor)
COc1ccccc1CCNC(=O)CCc1c(C)c2cc3c(C)coc3cc2oc1=O	DT40 TDP1 CPT 16µM, TDP1 cell noCPT inconclusive (no result: PLK1 PBD block)
Nc1nc(-c2cc(O)ccc2[N+](=O)[O-])cc(-c2ccccc2)c1[N+](=O)[O-]	DT40 TDP1 CPT 7.3µM, TDP1 cell noCPT 8.2µM
CC1=C(CCN2CCN(C3CCCC3)C(CCO)C2)C(C)(C)CCC1 (stereo not given)	DT40 TDP1 CPT 21µM, TDP1 cell noCPT inconclusive
CCn1ncc(Br)c1C(=O)Nc1c(C)nn(Cc2c(F)c(F)c(F)c(F)c2F)c1C	DT40 TDP1 CPT 16µM, TDP1 cell noCPT inconclusive
Cc1cccc(NC(=O)c2ccc([N+](=O)[O-])o2)c1C	DT40 TDP1 CPT inconclusive, TDP1 cell noCPT inconclusive
CCc1ccc2occ(CC(=O)Nc3ccc(OC)c(Cl)c3)c2c1	DT40 TDP1 CPT inconclusive, TDP1 cell noCPT inconclusive (no result: PLK1 PBD block)
CCOc1ccc(NC(=O)CN(C)S(=O)(=O)c2ccc3[nH]c4c(c3c2)CCCC4)cc1	DT40 TDP1 CPT inconclusive, TDP1 cell noCPT inconclusive (no result: PLK1 PBD block)
Nc1ccc(NC(=O)c2cc(Cl)ccc2O)c(Cl)c1	TDP1 cell noCPT inconclusive (no result: KAT2A inh, PLK1 PBD block)
Cc1nn(-c2ccccc2)c2c1C(c1ccc(Br)s1)C(C#N)=C(N)O2 (stereo not given)	DT40 TDP1 CPT inconclusive, TDP1 cell noCPT 12µM, PLK1 PBD block inconclusive
O=C(CCl)N(O)c1ccc(C=Cc2ccccc2)cc1	DT40 TDP1 CPT 0.13µM, TDP1 cell noCPT 0.21µM (no result: KAT2A inh, TDP1 inh)
COc1ccc(CCNC(=O)c2cc(-c3ccc(C)c(C)c3)nc3ccccc23)cc1OC	DT40 TDP1 CPT 10µM (no result: PLK1 PBD block)
CCOc1ccc(C(=O)c2cn(CC(=O)Nc3ccc(F)c(F)c3)c3cc4c(cc3c2=O)OCCO4)cc1	DT40 TDP1 CPT inconclusive, TDP1 cell noCPT 26µM (no result: PLK1 PBD block)
Cc1ccc(NC(=S)N2CCCC(c3nc4ccc(C)cc4[nH]3)C2)c(C)c1 (stereo not given)	DT40 TDP1 CPT inconclusive, TDP1 cell noCPT inconclusive

Screening results as filed in PubChem BioAssay.
